Test results reported in PubChem BioAssay (EPA / NIEHS).
Activity calls are given as the source filed them. Rule for the calls: active = hit-call score of the fitted dose curve at least 0.9, where 1 is the maximum; inactive = score below 0.9.

Legend:
[1] = target: Transcription factor E2F1 (Homo sapiens) (UniProt Q01094); test: ATG_E2F_CIS: Attagene CIS-FACTORIAL HepG2 Assay for human E2F Transcription Factor 1 (AID 2282935); settings: HepG2 Attagene cis-reporter, E2F reporter RNA transcripts; actives raise or lower the signal
Chain of Transcription factor E2F1 (Homo sapiens) (Q01094 whole entry, looked up): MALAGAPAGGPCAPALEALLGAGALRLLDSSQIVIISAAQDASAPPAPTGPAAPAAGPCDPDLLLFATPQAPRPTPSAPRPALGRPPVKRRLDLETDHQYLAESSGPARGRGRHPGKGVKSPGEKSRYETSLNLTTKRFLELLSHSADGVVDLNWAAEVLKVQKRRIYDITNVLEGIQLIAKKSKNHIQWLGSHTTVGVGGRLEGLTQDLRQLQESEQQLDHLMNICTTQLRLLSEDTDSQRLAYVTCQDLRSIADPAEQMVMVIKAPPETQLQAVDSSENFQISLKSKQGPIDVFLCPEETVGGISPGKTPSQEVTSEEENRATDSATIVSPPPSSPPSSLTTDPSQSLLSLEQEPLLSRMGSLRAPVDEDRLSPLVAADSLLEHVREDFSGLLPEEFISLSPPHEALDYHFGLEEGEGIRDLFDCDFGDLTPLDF
How it was run: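 Multiplexed cis-reporter assay: HepG2, transient transfection, 24 h dosing, mRNA quantitation by labeled RT-PCR and CE.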

[2] = ATG_E_Box_CIS: Attagene CIS-FACTORIAL HepG2 Assay for human Enhancer Box (E-box) (AID 2282936); settings: HepG2 E-box cis-reporter transcription, actives raise or lower the signal
How it was run: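 Multiplexed CIS reporter system in transiently transfected HepG2 cells measures native transcription factor activity. Reporter RNA after 24 h exposure is profiled by RT-PCR-capillary electrophoresis.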

[3] = ATG_M_61_CIS: Attagene CIS-FACTORIAL HepG2 Assay for M61 Transcription Factor (Internal Marker) (AID 2282937); settings: HepG2 Attagene CIS-FACTORIAL M61 internal marker reporter; actives raise or lower the signal
How it was run: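 Endogenous transcription factor activity in HepG2 is read through transiently transfected cis-element reporter units. After 24 h dosing, RNA undergoes reverse transcription, PCR and primer extension with 6-FAM before capillary electrophoresis; DMSO-referenced bidirectional fit.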

[4] = ATG_EGR_CIS: Attagene CIS-FACTORIAL HepG2 Assay for human Early Growth Response 1 (EGR1) (AID 2282938); settings: HepG2 Attagene CIS-FACTORIAL EGR reporter mRNA; actives raise or lower the signal
How it was run: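 Activity is taken as induction or loss of reporter mRNA versus DMSO, fitted bidirectionally. Transcripts from cis-regulated reporter units in transiently transfected HepG2 were measured after 24 h by RT-PCR with capillary electrophoresis.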

[5] = ATG_M_19_CIS: Attagene CIS-FACTORIAL HepG2 Assay for M19 Transcription Factor (Internal Marker) (AID 2282939); settings: HepG2 Attagene CIS-FACTORIAL M19 internal marker reporter; actives raise or lower the signal
How it was run: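 Internal marker readout, fitted in both directions against DMSO, from HepG2 cells carrying transfected cis-element reporter constructs; RT-PCR and capillary electrophoresis of reporter mRNA after 24 h exposure.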

[6] = ATG_ERE_CIS: Attagene CIS-FACTORIAL HepG2 Assay for Estrogen Response Element (ERE) (AID 2282940); settings: HepG2 ERE cis-reporter, Attagene RNA transcript; actives raise or lower the signal
How it was run: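 After 24 h compound treatment, RNA from transfected HepG2 cells was reverse-transcribed, reporter cDNA PCR-amplified, FAM-labelled, HpaI-cut and resolved by capillary electrophoresis. ERE-driven cis reporter transcripts reflect endogenous factors; gain or loss scored against DMSO.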

[7] = ATG_Ets_CIS: Attagene CIS-FACTORIAL HepG2 Assay for human Erythroblast Transformation Specific (ETS) (AID 2282941); settings: HepG2 ETS cis-reporter transcription, actives raise or lower the signal
How it was run: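 Human HepG2 hepatoma cells were transiently transfected with promoter-driven reporter constructs and treated for 24 hours. Reporter transcripts were quantified by RT-PCR with fluorescent primer extension; bidirectional curve fitting used DMSO as reference.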

[8] = target: Hepatocyte nuclear factor 3-beta (Homo sapiens) (UniProt Q9Y261); test: ATG_FoxA2_CIS: Attagene CIS-FACTORIAL HepG2 Assay for human Forkhead box A2 (FOXA2) (AID 2282942); settings: HepG2 cis-reporter transcription factor activity, 24 h; actives raise or lower the signal
Chain of Hepatocyte nuclear factor 3-beta (Homo sapiens) (Q9Y261 whole entry, looked up): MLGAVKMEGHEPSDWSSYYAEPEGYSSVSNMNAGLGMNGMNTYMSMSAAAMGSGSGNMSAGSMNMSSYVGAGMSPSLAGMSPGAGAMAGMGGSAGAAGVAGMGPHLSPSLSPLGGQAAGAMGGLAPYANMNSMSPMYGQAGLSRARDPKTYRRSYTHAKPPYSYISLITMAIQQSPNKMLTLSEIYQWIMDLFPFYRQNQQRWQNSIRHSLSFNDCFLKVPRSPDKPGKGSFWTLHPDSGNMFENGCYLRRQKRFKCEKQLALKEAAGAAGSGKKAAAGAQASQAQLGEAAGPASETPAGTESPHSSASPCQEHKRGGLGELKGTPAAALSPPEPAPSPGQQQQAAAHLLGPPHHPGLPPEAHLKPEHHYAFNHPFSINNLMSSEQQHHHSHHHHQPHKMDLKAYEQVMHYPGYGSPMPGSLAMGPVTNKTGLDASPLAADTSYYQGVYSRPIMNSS
How it was run: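 Reporter transcript induction is measured by fluorescence after capillary electrophoresis of RT-PCR products from HepG2 cells exposed 24 h. Cis-regulated reporter units report endogenous factor activity; curves fitted both directions against DMSO.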

[9] = ATG_GATA_CIS: Attagene CIS-FACTORIAL HepG2 Assay for human GATA Binding Protein (AID 2282944); settings: HepG2 GATA cis-element reporter, Attagene multiplex mRNA; actives raise or lower the signal
How it was run: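 Reporter transcripts from a GATA cis-regulated unit, among multiplexed reporters in transfected HepG2 cells, were measured by RT-PCR with capillary electrophoresis after 24 h dosing. Induction or loss scored relative to DMSO.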

[10] = ATG_GLI_CIS: Attagene CIS-FACTORIAL HepG2 Assay for human Zinc Finger Protein GLI1 (AID 2282945); settings: HepG2, Attagene cis-factorial reporter mRNA, GLI element; actives raise or lower the signal
How it was run: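 HepG2 cells transiently transfected with cis-promoter multiplexed reporter units report endogenous transcription factor activity. After 24 h chemical exposure, reporter mRNA was quantified by RT-PCR, 6-FAM labelling, HpaI digestion and capillary electrophoresis, with bidirectional fitting against DMSO.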

[11] = ATG_ISRE_CIS: Attagene CIS-FACTORIAL HepG2 Assay for human Interferon Regulatory Factor 1 (IRF1) binding to an Interferon-Stimulated Response Element (ISRE) (AID 2282948); settings: HepG2 ISRE cis-reporter (Attagene), mRNA transcription readout; actives raise or lower the signal
How it was run: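 Cell-based cis-reporter assay; HepG2; 24 h exposure; reporter mRNA by RT-PCR plus capillary electrophoresis fluorescence; activity in either direction scored relative to DMSO.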

[12] = ATG_M_32_CIS: Attagene CIS-FACTORIAL HepG2 Assay for M32 Transcription Factor (Internal Marker) (AID 2282949); settings: HepG2 Attagene cis-factorial M32 reporter, mRNA; actives raise or lower the signal;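 note: background control marker of the multiplexed CIS panel rather than a real target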
How it was run: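 Fluorescent capillary electrophoresis peaks of HpaI-digested, FAM-labelled RT-PCR reporter products give the signal. Source: transiently transfected human liver HepG2 cells, 24 h after chemical dosing; bidirectional fitting against DMSO.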

[13] = ATG_M_06_CIS: Attagene CIS-FACTORIAL HepG2 Assay for M06 Transcription Factor (Internal Marker) (AID 2282950); settings: HepG2 Attagene CIS-FACTORIAL M06 internal marker reporter; actives raise or lower the signal
How it was run: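 Serves as a background control readout. Transfected HepG2 exposed to compounds for 24 h, then reporter transcripts quantified by fluorescent RT-PCR and capillary electrophoresis. Both directions fitted against DMSO baseline.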

[14] = target: Hepatocyte nuclear factor 6 (Homo sapiens) (UniProt Q9UBC0); test: ATG_HNF6_CIS: Attagene CIS-FACTORIAL HepG2 Assay for human Hepatocyte Nuclear Factor 6 (HNF6) (AID 2282952); settings: HepG2 Attagene cis-factorial HNF6 reporter transcription; actives raise or lower the signal
Chain of Hepatocyte nuclear factor 6 (Homo sapiens) (Q9UBC0 whole entry, looked up, the tested form may be a part): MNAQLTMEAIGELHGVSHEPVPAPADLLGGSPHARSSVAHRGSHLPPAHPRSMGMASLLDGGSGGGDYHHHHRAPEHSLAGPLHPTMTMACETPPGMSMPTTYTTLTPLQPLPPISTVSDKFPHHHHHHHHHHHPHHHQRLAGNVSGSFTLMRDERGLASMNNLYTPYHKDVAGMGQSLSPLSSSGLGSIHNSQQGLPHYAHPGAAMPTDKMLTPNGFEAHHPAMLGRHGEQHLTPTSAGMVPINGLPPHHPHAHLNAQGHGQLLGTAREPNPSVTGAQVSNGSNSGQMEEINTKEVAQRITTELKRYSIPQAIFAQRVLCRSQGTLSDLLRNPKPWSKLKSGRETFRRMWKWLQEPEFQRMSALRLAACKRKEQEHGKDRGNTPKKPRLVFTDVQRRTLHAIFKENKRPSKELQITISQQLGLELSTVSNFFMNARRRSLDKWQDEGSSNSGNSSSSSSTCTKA
How it was run: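 Reporter mRNA induction or loss in HepG2 after 24 h exposure; transient cis-MRTU transfection; fragments quantified by capillary electrophoresis; bidirectional analysis, DMSO as negative control.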

[15] = target: Heat shock factor protein 1 (Homo sapiens) (UniProt Q00613); test: ATG_HSE_CIS: Attagene CIS-FACTORIAL HepG2 Assay for human Heat Shock Transcription Factor 1 (HSE) (AID 2282953); settings: HepG2 HSE cis-reporter, Attagene RNA transcription; actives raise or lower the signal
Chain of Heat shock factor protein 1 (Homo sapiens) (Q00613 whole entry, looked up): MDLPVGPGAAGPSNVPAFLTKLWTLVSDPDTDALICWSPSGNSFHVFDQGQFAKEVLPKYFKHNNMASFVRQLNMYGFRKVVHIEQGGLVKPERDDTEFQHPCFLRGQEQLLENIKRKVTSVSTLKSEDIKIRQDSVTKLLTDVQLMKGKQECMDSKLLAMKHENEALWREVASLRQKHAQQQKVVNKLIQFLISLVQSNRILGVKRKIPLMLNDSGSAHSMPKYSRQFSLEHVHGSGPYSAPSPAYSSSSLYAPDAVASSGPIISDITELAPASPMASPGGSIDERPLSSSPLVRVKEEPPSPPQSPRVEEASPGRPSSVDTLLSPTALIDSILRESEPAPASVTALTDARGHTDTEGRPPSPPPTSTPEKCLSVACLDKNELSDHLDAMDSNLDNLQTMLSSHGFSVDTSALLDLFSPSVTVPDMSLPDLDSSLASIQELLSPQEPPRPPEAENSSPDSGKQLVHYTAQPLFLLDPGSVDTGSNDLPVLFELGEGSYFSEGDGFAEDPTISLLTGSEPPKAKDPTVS
How it was run: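 Endogenous transcription factor activity in transiently transfected HepG2, read as reporter mRNA by RT-PCR with fluorescent capillary electrophoresis after 24 h. Gain or loss of signal fitted versus DMSO baseline.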

[16] = ATG_MRE_CIS: Attagene CIS-FACTORIAL HepG2 Assay for human Metal Responsive Element (MRE) (AID 2282954); settings: HepG2 MRE cis-reporter transcription, Attagene multiplex; actives raise or lower the signal
How it was run: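 Step one: transfect HepG2 with cis-regulated reporter units. Step two: dose 24 h. Step three: isolate RNA, RT-PCR, 6-FAM label, HpaI digest, capillary electrophoresis. Fit bidirectionally to DMSO.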

[17] = ATG_FoxO_CIS: Attagene CIS-FACTORIAL HepG2 Assay for human Forkhead box O (FoxO) (AID 2282943); settings: HepG2 Attagene cis-reporter, FoxO element, mRNA; actives raise or lower the signal
How it was run: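 Values reflect reporter mRNA induction or loss in HepG2 cells 24 h post-dosing, fitted bidirectionally with DMSO as negative control and baseline. Detection used RT-PCR and fluorescence capillary electrophoresis.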

[18] = target: Bile acid receptor (Homo sapiens) (UniProt Q96RI1); test: ATG_IR1_CIS: Attagene CIS-FACTORIAL HepG2 Assay for human Nuclear Receptor Subfamily 1 Group H Member 4 (NR1H4), IR1 submotif (AID 2282946); settings: IR1 reporter transcription, actives raise or lower the signal
Chain of Bile acid receptor (Homo sapiens) (Q96RI1 whole entry, looked up): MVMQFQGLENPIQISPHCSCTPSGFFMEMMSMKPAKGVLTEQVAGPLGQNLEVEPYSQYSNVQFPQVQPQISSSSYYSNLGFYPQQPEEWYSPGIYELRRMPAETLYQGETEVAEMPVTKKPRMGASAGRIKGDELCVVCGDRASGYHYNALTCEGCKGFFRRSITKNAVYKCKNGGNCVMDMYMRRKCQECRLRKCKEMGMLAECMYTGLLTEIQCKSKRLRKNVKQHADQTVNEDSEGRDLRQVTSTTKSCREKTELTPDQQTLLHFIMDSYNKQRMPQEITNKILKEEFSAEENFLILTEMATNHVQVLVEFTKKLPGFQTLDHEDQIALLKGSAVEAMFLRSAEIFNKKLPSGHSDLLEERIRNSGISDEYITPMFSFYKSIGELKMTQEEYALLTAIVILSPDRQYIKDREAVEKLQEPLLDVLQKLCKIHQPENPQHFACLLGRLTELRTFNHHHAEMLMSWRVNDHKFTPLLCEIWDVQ
How it was run: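 Transient MRTU transfection, HepG2; 24 h dosing; RNA → RT-PCR → 6-FAM primer extension → HpaI digest → capillary electrophoresis fluorescence. Gain/loss of signal fitted relative to DMSO.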

[19] = target: Hypoxia-inducible factor 1-alpha (Homo sapiens) (UniProt Q16665); test: ATG_HIF1a_CIS: Attagene CIS-FACTORIAL HepG2 Assay for human Hypoxia Inducible Factor 1 (HIF1A) (AID 2282951); settings: HepG2 Attagene cis-factorial HIF1a reporter transcription; actives raise or lower the signal
Chain of Hypoxia-inducible factor 1-alpha (Homo sapiens) (Q16665 whole entry, looked up): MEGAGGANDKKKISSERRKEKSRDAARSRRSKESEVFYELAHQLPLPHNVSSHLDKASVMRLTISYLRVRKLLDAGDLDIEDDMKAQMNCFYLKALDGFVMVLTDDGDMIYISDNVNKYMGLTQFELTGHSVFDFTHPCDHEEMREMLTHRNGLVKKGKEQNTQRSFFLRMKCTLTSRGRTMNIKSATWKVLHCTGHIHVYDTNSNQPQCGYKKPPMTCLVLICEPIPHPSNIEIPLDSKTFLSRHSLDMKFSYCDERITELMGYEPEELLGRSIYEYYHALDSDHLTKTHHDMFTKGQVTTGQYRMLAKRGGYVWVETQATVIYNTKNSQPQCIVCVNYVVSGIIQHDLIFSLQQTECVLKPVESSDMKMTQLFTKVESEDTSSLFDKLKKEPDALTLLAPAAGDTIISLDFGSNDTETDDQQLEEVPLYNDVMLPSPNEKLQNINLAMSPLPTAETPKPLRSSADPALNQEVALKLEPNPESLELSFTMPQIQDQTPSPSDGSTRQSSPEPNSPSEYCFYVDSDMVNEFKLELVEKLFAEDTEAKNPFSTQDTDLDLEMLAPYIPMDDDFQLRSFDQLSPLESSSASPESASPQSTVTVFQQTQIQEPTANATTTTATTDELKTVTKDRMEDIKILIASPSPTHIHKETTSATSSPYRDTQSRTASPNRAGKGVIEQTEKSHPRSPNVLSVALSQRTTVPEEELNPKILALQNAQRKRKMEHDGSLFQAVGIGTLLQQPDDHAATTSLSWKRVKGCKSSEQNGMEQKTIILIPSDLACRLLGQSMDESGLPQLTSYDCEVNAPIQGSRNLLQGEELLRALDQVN
How it was run: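 Fluorescence intensity of capillary-separated, 6-FAM-labelled reporter amplicons gives mRNA induction in HepG2 cells carrying transfected cis-promoter reporter units; cells exposed 24 h, responses fitted up or down from DMSO.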

[20] = ATG_GRE_CIS: Attagene CIS-FACTORIAL HepG2 Assay for human Glucocorticoid Response Elements (GRE) (AID 2282947); settings: HepG2 GRE cis-reporter, Attagene multiplex mRNA; actives raise or lower the signal
How it was run: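 Following 24 h chemical exposure of transiently transfected HepG2 cells, total RNA was reverse-transcribed and reporter cDNA amplified, fluorescently labelled and sized by capillary electrophoresis. Signal gain or loss was fitted relative to DMSO vehicle.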

Measured: AC50

CCCCCCCCCCCCCCCCCC(=O)O
active: [6] 2.75 µM
not listed: [17] | [18] | [19] | [20]
inactive: all other assays above

COCCOCCOC
not listed: [15] | [20]
inactive: all other assays above

CC=Cc1ccc(O)c(OC)c1
not listed: [15] | [17] | [18] | [19] | [20]
inactive: all other assays above

CCCCN(CCCC)CCCC
inactive: all assays above

COc1cc(/C=C/C(=O)CC(=O)/C=C/c2ccc(O)c(OC)c2)ccc1O
active: [2] 45.8 µM | [4] 42.5 µM | [17] 33.4 µM | [10] 53.9 µM | [18] 51 µM | [11] 33.4 µM | [14] 47.4 µM | [16] 52.6 µM
not listed: [15]
inactive: all other assays above

Cc1oc(-c2ccccc2)nc1CCOc1cccc2c1ccn2CCC(=O)O
active: [6] 0.066 µM | [8] 1.86 µM
not listed: [15] | [18] | [19]
inactive: all other assays above

O=C(O)CCCCC(=O)O
not listed: [15] | [17]
inactive: all other assays above

O=C(O)Cc1ccccc1Nc1c(Cl)cccc1Cl
active: [2] 176 µM
not listed: [17] | [20]
inactive: all other assays above

O=c1c(O)c(-c2ccc(O)c(O)c2)oc2cc(O)cc(O)c12
active: [6] 25.8 µM
not listed: [15] | [18] | [19] | [20]
inactive: all other assays above

CC1(C)CC(N=C=O)CC(C)(CN=C=O)C1 (stereo not drawn)
not listed: [19] | [20]
inactive: all other assays above

CCOC(=O)CCC(=O)OCC
not listed: [15] | [17] | [18] | [19]
inactive: all other assays above

COc1cc(-c2nc(NC(=O)c3cc4cc(C)cc(C)c4n3CC(=O)O)sc2CCC2CCCCC2)c(OC)cc1Cl
active: [2] 25.6 µM | [4] 9.13 µM | [7] 32.2 µM | [10] 100 µM | [11] 12.7 µM | [15] 65.7 µM | [16] 6.2 µM
inactive: all other assays above

CC(=O)Oc1ccccc1C(=O)O
not listed: [15] | [17] | [18] | [19]
inactive: all other assays above

CCCCCCCC=O
not listed: [15] | [18] | [19] | [20]
inactive: all other assays above
